# Data as given in PubChem BioAssay (NCI).
# Compounds without any hit were thinned out: in the full panel of roughly 79,000, 15% have a hit. A number with no mark means an inactive call. Rule as the data show it: active = growth inhibition above about 70%; inactive = the rest.
# Test: NCI Yeast Anticancer Drug Screen. Data for the sgs1 mgt1 strain (AID 161);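 also: 0% = growth of cultures given vehicle only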
# Details: S. cerevisiae sgs1 mgt1 strain, at 50.0 µM, hits give high values
# Outline: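 Inhibition of yeast growth, normalised to vehicle-treated controls, is reported for a strain bearing genetic alterations in DNA damage repair.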
row,SMILES,growth inhibition
1,C=C(C)CN(Cc1ccccc1)C1CCCCCCC1,-14.8%
2,CCN(CC)CCOC(=O)Cc1cccc2c(=O)cc(-c3ccc(OC)cc3)oc12,-12.4%
3,CCOC(=O)c1ccc(NCCCc2c(C)nc(N)[nH]c2=O)cc1,-9.15%
4,O=C(CC1=NC2NN(c3ccccc3)C(=O)C2=C1CC(=O)C(c1ccccc1)c1ccccc1)C(c1ccccc1)c1ccccc1 (stereo not given),27.8%
5,CCN1CC(O)c2cc(N=NC(N)=O)c(O)cc21 (stereo not given),3.1%
6,Cc1cc(=O)c2cc(Cc3ccc(N)cc3)ccc2[nH]1,-8%
7,O=C1C(Cl)N(c2c(Cl)cccc2Cl)C1c1c[nH]c2ccccc12 (stereo not given),-34.2%
8,COc1ccc(-n2c(=O)c(N=Nc3ccccc3)c(O)n(-c3ccccc3OC)c2=S)cc1,40.5%
9,CC(C)C(=O)CC(c1ccc(Cl)cc1)N1N=C(C(C)C)CC1c1ccc(Cl)cc1 (stereo not given),6.95%
10,CCOC(=O)C(C#N)C(=O)c1ccccc1-c1ccccc1[N+](=O)[O-] (stereo not given),3.35%
11,O=C(C[n+]1ccncc1)c1ccc2c(c1)CCCC2,14.7%
12,CN(C)Cc1ccc2ccccc2c1CC(O)(c1ccccc1)c1ccccc1,9.55%
13,CCC(=O)N1NC(=O)C(CC)(CC)C1=O,11.1%
14,CC1=NN(c2ccccc2)C(=O)/C1=C1\SC(c2ccccc2)(c2ccccc2)c2ccccc21,1.8%
15,CC(C)(C)n1nnnc1N,6%
16,O=Cc1ccc(OCc2cccc([N+](=O)[O-])c2)cc1,26.4%
17,Cc1ccc(Cl)cc1N,8.25%
18,CC1(C)CC(Nc2ccc(Nc3ccccc3)cc2)CC(C)(C)N1,-11.3%
19,COC1OC2COc3ccccc3OC2C2C1N2C(N)=S (stereo not given),16.7%
20,CCN(c1ccccc1C(=O)O)S(=O)(=O)c1ccc(C)cc1,23.2%

row,SMILES,growth inhibition
1,c1ccc(SC(Sc2ccccc2)=C2CCC2)cc1,10.4%
2,NC(CSS(=O)(=O)c1ccccc1)C(=O)O (stereo not given),-0.75%
3,COc1cccc(NC(=O)CC(=O)N2N=C(N(CCC#N)c3ccc(Cl)cc3)CC2c2ccccc2)c1 (stereo not given),19.1%
4,CCOC(=O)C1CN(C2CCCCC2)CCC1=O (stereo not given),4.85%
5,CCC12OC3(CC)C4C(=O)OC1C1(CC)OC4(CC)C3C(=O)OC21,4.85%
6,NC(=O)CCn1ccc2ccccc21,0%
7,Clc1cccc(CC(Br)Br)c1,6.75%
8,CSc1ccc(C2OC(=O)c3ccccc32)c2ccccc12 (stereo not given),21.2%
9,COc1cc(C2C3=C(COC3=O)OC(C)(C)Oc3cc4c(cc32)OCO4)cc(OC)c1O (stereo not given),-7.3%
10,CCCCNC(=O)Nc1cc(C)ccc1C,-0.7%
11,O=[N+]([O-])c1ccc(O)c(O)c1,-10%
12,CC1(c2ccco2)CCC(=O)CC1=O (stereo not given),4.1%
13,COc1cc(C(c2cc3c(cc2OC(C)=O)OCO3)C(C(C)=O)C(C)=O)cc(OC)c1OC (stereo not given),-5.1%
14,COc1ccc(CCCNC(=O)c2cc(OC)c(OC)cc2CCO)cc1OC,-45.5%
15,Cc1[nH]c2ccccc2c1C1=CC(=O)N(c2ccccc2)C1=O,9.3%
16,CC(C)C1C(O)C23CCC4C(C)(CO)CCCC4(C)C2CC13 (stereo not given),-22.6%
17,O=C(O)c1c[n+]([O-])ccc1Cl,-8%
18,Cc1ccc([N+](=O)[O-])cc1N1CCNC1=O,-12.2%
19,CC(=O)Nc1c(C(=N)C#N)ncn1CCO,8.35%
20,COC(=O)C1=C(C)C=C(N2CCOCC2)C(C(=O)OC)C1c1ccccc1 (stereo not given),-11.4%
